The nature of assay [1]: qHTS assay to identify small molecule agonists of the peroxisome proliferator-activated receptor delta (PPARd) signaling pathway - cell viability counter screen (AID 743211; active means well fitted curve in the direction sought with a large enough effect in the repeat runs; an effect the other way counts as inactive or inconclusive; further: nearly all actives have a fitted effect of over 55% in size). Summed up:
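Multiplexed format: after the 2 h room-temperature LiveBLAzer B/G FRET step, CellTiter-Glo was added to the same wells. Luminescence after 30 min gave cell viability; compound exposure was 17 h at 37C.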

In assay [2] the target is Peroxisome proliferator-activated receptor delta (Homo sapiens) (UniProt Q03181). Nature of the assay: qHTS assay to identify small molecule agonists of the peroxisome proliferator-activated receptor delta (PPARd) signaling pathway (AID 743212). Summed up: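 GeneBLAzer PPARd UAS-bla HEK293H cells (beta-lactamase reporter under UAS control), plated and rested 5 h at 37 C, then exposed to compounds in DMSO at 37 C; LiveBLAzer B/G FRET substrate added, 2 h room temperature, fluorescence read.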
Sequence of Peroxisome proliferator-activated receptor delta (Homo sapiens) (Q03181 whole entry, looked up): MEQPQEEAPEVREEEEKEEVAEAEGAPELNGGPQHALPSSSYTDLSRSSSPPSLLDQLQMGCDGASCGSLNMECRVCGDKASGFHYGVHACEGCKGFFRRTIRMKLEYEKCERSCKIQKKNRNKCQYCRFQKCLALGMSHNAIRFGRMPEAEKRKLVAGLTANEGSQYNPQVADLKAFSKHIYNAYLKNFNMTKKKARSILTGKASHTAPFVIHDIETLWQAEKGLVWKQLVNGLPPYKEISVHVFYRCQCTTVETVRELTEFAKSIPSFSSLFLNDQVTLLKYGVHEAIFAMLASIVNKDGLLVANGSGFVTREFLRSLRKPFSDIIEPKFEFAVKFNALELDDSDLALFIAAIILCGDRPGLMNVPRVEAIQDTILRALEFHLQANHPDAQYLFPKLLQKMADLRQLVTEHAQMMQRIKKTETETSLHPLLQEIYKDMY
On the technique in general: qHTS replaces the single test concentration by a dilution series.

A short description of assay [3]: qHTS assay to identify small molecule antagonists of the peroxisome proliferator-activated receptor delta (PPARd) signaling pathway - cell viability counter screen (AID 743213; active means well fitted curve in the direction sought with a large enough effect in the repeat runs; an effect the other way counts as inactive or inconclusive; further: nearly all actives have a fitted effect of over 50% in size). Summed up:
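HEK293H PPARd UAS-bla cells, 5 h pre-incubation, compound + L165041 300 nM final, 17 h 37 C; B/G FRET substrate 2 h RT; then CellTiter-Glo 30 min RT, luminescence.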

For assay [4], the target named is Peroxisome proliferator-activated receptor delta (Homo sapiens) (UniProt Q03181). Put plainly: qHTS assay to identify small molecule antagonists of the peroxisome proliferator-activated receptor delta (PPARd) signaling pathway (AID 743215; active means well fitted inhibition curve with a large enough effect in the signal ratio in the repeat runs, not every such curve was filed as active; the % refers to the signal ratio;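 further: cells stimulated with agonist L165041 at 300 nM final during compound exposure; series mostly up to about 62 µM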). Summed up: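 PPARd UAS-bla HEK293H cells were pre-incubated 5 h at 37 C, then given test compounds in DMSO plus agonist L165041 (300 nM final). After 17 h at 37 C, beta-lactamase FRET substrate was added; fluorescence read after 2 h at room temperature.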

A short description of assay [5]: qHTS assay to identify small molecule agonists of the farnesoid-X-receptor (FXR) signaling pathway - cell viability counter screen (AID 743218; active means well fitted curve in the direction sought with a large enough effect in the repeat runs; an effect the other way counts as inactive or inconclusive; further: nearly all actives have a fitted effect of over 45% in size). The essentials: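 FXR-UAS-bla HEK 293T cells, plated 5 h at 37 C, were exposed to compounds for 16 h at 37 C. CellTiter-Glo was then added to the same wells as the bla readout; luminescence read after 30 min at room temperature.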

Assay [6] in a line: qHTS assay to identify small molecule antagonists of the farnesoid-X-receptor (FXR) signaling pathway - cell viability counter screen (AID 743221; active means well fitted cell-killing curve with a large enough effect in the repeat runs, not every such curve was filed as active; further: nearly all actives have a fitted effect of over 50% in size). The essentials: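 CellTiter-Glo, 30 min RT, luminescence; same wells as the LiveBLAzer FRET read. Cells: FXR-UAS-bla HEK 293T. Treatment: compound with chenodeoxycholic acid 50 uM final, 16 h at 37 C.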
For assay [7], the target named is Vitamin D3 receptor (Homo sapiens) (UniProt P11473). Put plainly: qHTS assay to identify small molecule agonists of the vitamin D receptor (VDR) signaling pathway (AID 743222). The essentials: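 VDR-bla cells were plated 4 h at 37C/5% CO2, then exposed to compounds in DMSO for 16 h. After LiveBLAzer B/G FRET substrate addition and 2 h at room temperature, beta-lactamase reporter fluorescence was read.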
Sequence of Vitamin D3 receptor (Homo sapiens) (P11473 whole entry, looked up): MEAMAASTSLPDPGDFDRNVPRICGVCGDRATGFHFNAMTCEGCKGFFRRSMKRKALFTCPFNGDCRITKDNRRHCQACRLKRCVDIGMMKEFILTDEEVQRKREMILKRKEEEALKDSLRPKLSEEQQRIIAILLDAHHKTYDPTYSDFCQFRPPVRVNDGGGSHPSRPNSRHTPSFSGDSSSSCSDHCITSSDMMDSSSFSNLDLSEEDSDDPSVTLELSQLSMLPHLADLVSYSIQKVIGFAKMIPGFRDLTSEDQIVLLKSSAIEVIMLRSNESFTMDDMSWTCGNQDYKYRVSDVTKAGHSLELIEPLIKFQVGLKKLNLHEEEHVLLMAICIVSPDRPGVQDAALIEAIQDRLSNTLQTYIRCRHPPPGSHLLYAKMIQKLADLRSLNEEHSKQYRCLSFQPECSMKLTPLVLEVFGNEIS

Assay [8] shares this target. Nature of the assay: qHTS assay to identify small molecule antagonists of the vitamin D receptor (VDR) signaling pathway (AID 743223; active means well fitted inhibition curve with a large enough effect in the signal ratio in the repeat runs, not every such curve was filed as active; the % refers to the signal ratio). Summed up: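 After VDR-bla cells are plated and left 4 h at 37C, DMSO-dissolved compounds and 3 nM (final) calcitriol agonist are added. Incubation continues 16 h at 37C; FRET beta-lactamase substrate then develops 2 h at room temperature.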

Assay [9] in a line: qHTS assay to identify small molecule agonists of the vitamin D receptor (VDR) signaling pathway - cell viability counter screen (AID 743224; active means well fitted curve in the direction sought with a large enough effect in the repeat runs; an effect the other way counts as inactive or inconclusive; further: series mostly up to about 63 µM; nearly all actives have a fitted effect of over 50% in size). Summed up:
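VDR-bla cells were preincubated 4 h at 37C/5% CO2, then exposed to compounds for 16 h. After the 2 h room-temperature bla FRET read, CellTiter-Glo was added to the same wells and luminescence read after 30 min.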

The nature of assay [10]: qHTS assay to identify small molecule antagonists of the vitamin D receptor (VDR) signaling pathway - cell viability counter screen (AID 743225; active means well fitted curve in the direction sought with a large enough effect in the repeat runs; an effect the other way counts as inactive or inconclusive; further: nearly all actives have a fitted effect of over 50% in size). The essentials:
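Cytotoxicity toward the VDR-bla HEK 293T line was scored by ATP-based CellTiter-Glo luminescence, read in the wells already used for the beta-lactamase readout after 16 h compound treatment under 3 nM 1-alpha,25-dihydroxyvitamin D3 stimulation.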

A short description of assay [11]: qHTS assay to identify small molecule agonists of the NFkB signaling pathway - cell viability counter screen (AID 1159515). Further: series mostly up to about 61 µM; nearly all actives have a fitted effect of over 55% in size. Summed up:
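NFkB-bla ME-180 cells, 2,000/well, were plated overnight at 37 C, 5% CO2, then exposed to compounds in DMSO for 5 hr. After the bla FRET read, CellTiter-Glo was added to the same wells; luminescence was read after 30 min at room temperature.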

The nature of assay [12]: qHTS assay to identify small molecule agonists of the endoplasmic reticulum stress response signaling pathway (AID 1159516; active means well fitted activation curve with a large enough effect in the signal ratio in the repeat runs, not every such curve was filed as active; the % refers to the signal ratio; further: potency means the concentration at half of the fitted maximal effect). Summed up:
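CellSensor ESRE-bla HeLa cells, carrying a beta-lactamase reporter driven by the ER stress response element, were plated overnight and exposed to compounds for 5 hr at 37 C. Reporter activity was read as FRET substrate fluorescence after 2 hr at room temperature.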

A short description of assay [13]: qHTS assay to identify small molecule agonists of the endoplasmic reticulum stress response signaling pathway - cell viability counter screen (AID 1159517). The essentials: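 Luminescence readout: CellTiter-Glo, 30 min RT, same wells as the ESRE-bla reporter read. HeLa ESRE-bla, 1,500 cells/well, o/n 37 C; cpd 5 hr 37 C/5% CO2.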
The nature of assay [14]: qHTS assay to identify small molecule antagonists of the retinoid-related orphan receptor gamma (ROR-gamma) signaling pathway - cell viability counter screen (AID 1159520; active means well fitted curve in the direction sought with a large enough effect in the repeat runs; an effect the other way counts as inactive or inconclusive; further: nearly all actives have a fitted effect of over 50% in size). The essentials: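 Tet-on ROR gamma CHO cells (1,000/well) were plated 4 hr, given compounds in DMSO for 2 hr at 37 C, then induced with 1 uM final doxycycline for 16 hr. Viability was read as ATP by CellTiter-Glo luminescence after 30 min.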

A short description of assay [15]: qHTS assay to identify small molecule agonists of the AP-1 signaling pathway (AID 1159526).
The target in assay [16] is Retinoic acid receptor RXR-alpha (Homo sapiens) (UniProt P19793). Nature of the assay: qHTS assay to identify small molecule agonists of the RXR signaling pathway (AID 1159527). Further: nearly all actives have a fitted effect of over 35% in size. The essentials: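 Reporter activation is measured as beta-lactamase activity via FRET substrate cleavage (emission 460/530 nm) in HEK 293T cells expressing an RXR-alpha-driven bla construct, following 16 hr compound exposure at 37 C.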
Sequence of Retinoic acid receptor RXR-alpha (Homo sapiens) (P19793 whole entry, looked up): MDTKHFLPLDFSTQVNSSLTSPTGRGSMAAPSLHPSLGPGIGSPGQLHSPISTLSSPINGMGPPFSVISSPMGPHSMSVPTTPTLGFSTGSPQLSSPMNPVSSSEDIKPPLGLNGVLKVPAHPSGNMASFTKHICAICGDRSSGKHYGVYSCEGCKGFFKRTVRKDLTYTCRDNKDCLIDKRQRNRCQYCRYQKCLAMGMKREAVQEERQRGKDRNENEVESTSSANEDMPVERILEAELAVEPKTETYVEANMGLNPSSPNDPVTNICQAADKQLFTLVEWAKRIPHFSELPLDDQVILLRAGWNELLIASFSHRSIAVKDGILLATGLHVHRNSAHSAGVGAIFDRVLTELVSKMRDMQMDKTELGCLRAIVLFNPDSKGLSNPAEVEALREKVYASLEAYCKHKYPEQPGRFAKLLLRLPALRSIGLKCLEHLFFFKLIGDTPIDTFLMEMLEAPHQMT

The nature of assay [17]: qHTS assay to identify small molecule agonists of the AP-1 signaling pathway - cell viability counter screen (AID 1159525). Further: nearly all actives have a fitted effect of over 55% in size. The essentials: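 ME-180 AP-1-bla, 2500 cells/well, Opti-MEM + 0.5% dialyzed FBS; overnight 37 °C; cpd 15-pt titration, 5 h 37 °C; CellTiter-Glo 30 min RT; luminescence read; normalised to TOAB and DMSO controls.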
The target of assay [18] is Bile acid receptor (Homo sapiens) (UniProt Q96RI1). Nature of the assay: qHTS assay to identify small molecule antagonists of the farnesoid-X-receptor (FXR) signaling pathway (AID 743217; active means well fitted inhibition curve with a large enough effect in the signal ratio in the repeat runs, not every such curve was filed as active; the % refers to the signal ratio). Summed up:
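FXR-UAS-bla HEK 293T cells pre-incubated 5 h at 37 °C, then exposed to compounds with chenodeoxycholic acid (50 uM final) for 16 h at 37 °C. Beta-lactamase reporter read by LiveBLAzer B/G FRET substrate fluorescence after 2 h at room temperature.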

Assay [19] deals with Nuclear receptor ROR-gamma (Homo sapiens) (UniProt P51449). Nature of the assay: qHTS assay to identify small molecule antagonists of the retinoid-related orphan receptor gamma (ROR-gamma) signaling pathway (AID 1159521; active means well fitted curve in the direction sought with a large enough effect in the repeat runs; an effect the other way counts as inactive or inconclusive). The essentials: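 Readout: ONE-Glo luciferase luminescence, 30 min at room temperature. System: Tet-on RORγ CHO, RORE-LUC. Sequence: compound 2 h, doxycycline 1 uM final, 16 h at 37 C.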

Assay [20] addresses Bile acid receptor (Homo sapiens) (UniProt Q96RI1). Nature of the assay: qHTS assay to identify small molecule agonists of the farnesoid-X-receptor (FXR) signaling pathway (AID 743220; active means well fitted activation curve with a large enough effect in the signal ratio in the repeat runs, not every such curve was filed as active; the % refers to the signal ratio). Summed up:
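Beta-lactamase reporter under UAS control in GeneBLAzer FXR HEK 293T cells (5000/well) measured with LiveBLAzer FRET substrate after 2 h at room temperature. Compound exposure lasted 16 h at 37C.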

Inconclusive results are not listed. The source made the active and inactive calls. Unless noted, the call rests on the fitted dose curve.

Sequence of Bile acid receptor (Homo sapiens) (Q96RI1 whole entry, looked up): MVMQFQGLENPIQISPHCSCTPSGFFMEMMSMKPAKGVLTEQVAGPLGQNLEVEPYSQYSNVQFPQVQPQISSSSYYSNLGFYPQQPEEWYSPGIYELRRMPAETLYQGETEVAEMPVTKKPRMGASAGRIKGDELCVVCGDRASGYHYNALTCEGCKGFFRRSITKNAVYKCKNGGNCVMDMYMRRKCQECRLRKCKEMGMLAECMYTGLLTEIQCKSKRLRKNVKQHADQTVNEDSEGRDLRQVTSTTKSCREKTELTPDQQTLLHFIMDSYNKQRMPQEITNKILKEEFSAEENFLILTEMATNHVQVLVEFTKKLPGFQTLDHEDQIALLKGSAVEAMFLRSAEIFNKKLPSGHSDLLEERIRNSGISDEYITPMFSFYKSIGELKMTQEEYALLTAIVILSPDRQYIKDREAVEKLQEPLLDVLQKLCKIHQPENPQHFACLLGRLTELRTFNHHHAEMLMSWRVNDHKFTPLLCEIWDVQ

For the compound `C=CC(=O)NC(C)(C)CC(C)=O`, the Potency entry in [1], in assay [3], in assay [4], in [5], in assay [6] and in assay [8] was “inactive” each time. The Potency entry in assay [9], in assay [10], in assay [11], in assay [12], in assay [13] and in assay [14] was “inactive” each time. Besides, the Potency entry in assay [15] and in assay [16] was “inactive” throughout. In addition, the call in assay [2] and in [7] was inactive.

As for `COc1ccc2c(c1OC)C(=O)O[C@H]2[C@@H]1c2cc3c(cc2CCN1C)OCO3`, the Potency entry in assay [1], in [3], in assay [4], in [5], in assay [6] and in assay [9] was “inactive” each time. In addition, the Potency result in [10], in assay [11], in assay [12], in assay [13], in assay [14] and in assay [17] was “inactive” in each case. For the same compound, the Potency result in assay [15] and in assay [16] was “inactive” each time. Further, in [2], the compound was called inactive.

In the case of `Cc1nnc(-c2ccccc2)c(=O)n1N`, the Potency entry in [1], in assay [3], in [4], in assay [18], in assay [5] and in assay [6] was “inactive” in each case. Also, the Potency result in assay [10], in assay [11], in assay [12], in [14], in assay [19] and in assay [17] was “inactive” in each case. Further, the Potency result in [15] and in assay [16] was “inactive” in each case. The outcome in [2] and in [7] was inactive.

Take `C1CCNCC1`: the Potency result in assay [1], in [3], in assay [4], in assay [5], in assay [6] and in assay [8] was “inactive” throughout. For the same compound, the Potency result in assay [9], in assay [10], in assay [11], in assay [12], in [14] and in assay [19] was “inactive” each time. Further, the Potency result in [17], in [15] and in [16] was “inactive” each time. The call in assay [2] and in assay [7] was inactive.

As to `NCCc1cc(O)c(O)cc1O`, the Potency result in assay [1], in assay [3], in assay [5], in assay [6], in assay [8] and in assay [10] was “inactive” throughout. In addition, the Potency result in assay [11], in [13], in [14], in assay [17], in [15] and in [16] was “inactive” throughout. Also, the call in [2] and in [7] was inactive. Besides, in [12], the Potency is 4.25 µM (active).

With `CCCCOC(=O)CCC(=O)OCCCC`, the Potency entry in assay [1], in assay [3], in assay [5], in assay [6], in assay [9] and in [10] was “inactive” in each case. The Potency result in [11], in [12], in assay [13], in [14], in assay [17] and in assay [15] was “inactive” in each case. Further, the Potency result in assay [16] was “inactive”. Further, the result in [2] was inactive.

For the compound `C=CCOCC1CO1` (stereo not drawn), the Potency result in assay [1], in assay [3], in [5], in assay [6], in assay [8] and in assay [9] was “inactive” each time. For the same compound, the Potency entry in [10], in assay [11], in [12], in assay [14], in assay [19] and in [17] was “inactive” in each case. Further, the Potency entry in assay [15] and in [16] was “inactive” throughout. For the same compound, the outcome in assay [20] and in [7] was inactive.

With `COC(=O)C1(O)c2ccccc2-c2ccccc21`, the compound was called inactive in assay [2] and in [7]. Moreover, the Potency result in assay [3], in assay [5], in [6], in [9], in assay [10] and in assay [11] was “inactive” in each case. Also, the Potency entry in assay [12], in assay [13], in assay [14], in assay [17], in assay [15] and in assay [16] was “inactive” each time.

In the case of `Cc1ccccc1`, the Potency entry in assay [1], in assay [3], in assay [5], in [6], in [8] and in assay [9] was “inactive” in each case. Also, the Potency result in assay [10], in [11], in assay [12], in [13], in assay [14] and in assay [15] was “inactive” each time. Further, the Potency result in [16] is “inactive”. For the same compound, the compound was called inactive in assay [2] and in assay [7].

As to `Oc1cccc(Cl)c1`, the Potency entry in assay [18], in [5], in assay [6], in assay [8], in assay [9] and in [11] was “inactive” each time. The Potency entry in [12], in assay [13], in [14], in assay [17], in [15] and in [16] was “inactive” in each case. Besides, the compound was classed as inactive in assay [20] and in assay [7].

For `O=[N+]([O-])c1cc(Cl)c(Cl)cc1Cl`, the Potency entry in assay [1], in assay [4], in [5], in assay [8], in assay [9] and in [10] was “inactive” in each case. In addition, the Potency entry in assay [11], in assay [12], in assay [14], in assay [19], in assay [17] and in [15] was “inactive” each time. Moreover, in assay [16], the Potency result was “inactive”. The compound was classed as inactive in [2] and in assay [7].

Consider `C=CCOC(=O)C(C)(C)OC(=O)c1cc(-n2c(=O)cc(C(F)(F)F)n(C)c2=O)ccc1Cl`, for which the Potency result in assay [1], in [3], in assay [4], in assay [5], in assay [9] and in [10] was “inactive” each time. In addition, the Potency entry in [11], in assay [12], in [13], in [14], in [17] and in assay [15] was “inactive” in each case. For the same compound, the Potency result in assay [16] was “inactive”.

As to `O=S(=O)(Cl)Cl`, the Potency result in [1], in [5], in [8], in assay [9], in assay [10] and in assay [11] was “inactive” each time. In addition, the Potency result in assay [12], in [13], in assay [14], in assay [17], in assay [15] and in assay [16] was “inactive” each time. For the same compound, the compound was classed as inactive in assay [7].

(Values after PubChem BioAssay (Tox21).)
